In PubChem BioAssay AID2401 (Southern Research Specialized Biocontainment Screening …, 2010) one finds outcome data, which are given here for 71 compounds.

SMILES strings stand for the structures. In all, about 2,200 compounds went through this assay and about 530 (24%) were called active.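 Rule for the calls: active = inhibition above a set limit at one or more concentrations of the dose series; inactive = inhibition under that limit at every dose.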 Only a sample is shown. Entries with a potency or affinity are not part of this list.

This test is described as follows: S. Typhimurium nonspecific reporter signal inhibition – Salmonella Typhimurium, GFP fluorescence, counter-screen for PhoP regulon inhibitor project, dose response (AID 2401).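 Note: S. typhimurium with Mg-insensitive nmpC-GFP reporter grown at 10 µM Mg2+; drop in reporter fluorescence reflects general culture growth inhibition.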 The following applies: 4 h; series mostly up to 150 µM. (The purpose of a counterscreen is to sort out artefacts and off-target activity.)
For `O=C(CSC1CCCCC1)Nc1ccccc1Br`, the call was inactive.

As to `Cc1ccc(C(=O)Oc2ccc(C(=O)COC(=O)c3cnccn3)cc2)cc1`, the call was inactive.

As for `O=C(NC1CCCCC1)C(c1ccncc1)N(Cc1ccccc1)C(=O)c1ccc(-c2ccccc2)[nH]1` (stereo unspecified), the call was inactive.

Consider `Clc1ccccc1OCCn1ccnc1`, for which the compound was classed as inactive.

As to `Cc1ccc(C(=O)NCc2ccc(Cl)cc2)o1`, the result was inactive.

`S=C(Nc1ccc2snnc2c1)N1CCN(c2ccccn2)CC1`: the compound was called inactive.

With `CC1CN(C(=O)CCc2ccccc2)C(C)CN1C(=O)CCc1ccccc1` (stereo unspecified), the compound was called inactive.

Turning to `O=C(NC(NC(=S)Nc1ccc(Cl)cc1)C(Cl)(Cl)Cl)c1ccco1` (stereo unspecified), the call was inactive.

In the case of `Cc1ccc(NC(=S)NC(NC(=O)c2ccco2)C(Cl)(Cl)Cl)cc1` (stereo unspecified), the compound was called inactive.

Consider `O=c1c(Br)c(Br)cnn1-c1ccccc1`, for which the result was inactive.

For the compound `Clc1ccc(-c2csc3ncnc(N4CCc5ccccc5C4)c23)cc1`, the call was inactive.

For the compound `CCOC(=O)c1sc2nccc(N(C)C)c2c1N=CNOCc1c(F)cccc1Cl`, the result was inactive.

As to `O=C(NC(c1ccc(Cl)cc1)c1c(O)ccc2ccccc12)c1ccccc1` (stereo unspecified), the call was inactive.

As to `CCCCCn1c(C(C)NC(=O)CCC)nc2ccccc21` (stereo unspecified), the call was inactive.

Consider `Cc1ccc2cccnc2c1NC(=S)NC(=O)c1ccccc1`, for which the call was inactive.

As to `O=C(Cc1ccccc1)NC1c2ccccc2-c2ccccc21`, the call was inactive.

Consider `O=C(CSc1nnc(-c2ccc(O)cc2)n1-c1ccccc1)CC(=O)Nc1ccccc1`, for which the result was inactive.

`O=C(OCC1COc2ccccc2O1)c1ccccc1F` (stereo unspecified): the result was inactive.

As to `CC1=C(C(=O)OCC2CCCO2)C(c2cccc(C(F)(F)F)c2)C2=C(CC(c3ccco3)CC2=O)N1` (stereo unspecified), the compound was called inactive.

As to `O=S(=O)(Nc1ccc(Cc2ccncc2)cc1)c1ccc(Br)s1`, the compound was called inactive.

In the case of `Cn1ncc(N=Cc2ccccc2O)c1C(=O)Nc1ccccc1`, the compound was classed as inactive.

Consider `N#CC1=C(N)Oc2c(O)cc3ccccc3c2C1c1ccsc1` (stereo unspecified), for which the outcome was inactive.

Turning to `O=C(CSCc1ccccc1)Nc1ccc2c(c1)OCO2`, the outcome was inactive.

As to `CCOc1cc(CNn2cnnc2)ccc1OCC(=O)NC1CCCCC1`, the compound was classed as inactive.

`O=C(CCCNS(=O)(=O)c1ccccc1)NCc1ccco1`: the call was inactive.

Consider `Cc1ccc(C(=O)Nc2ccc3c(c2)OCO3)o1`, for which the compound was classed as inactive.

`Clc1ccc(-c2cnc3n2CCC3)cc1`: the call was inactive.

Turning to `Clc1ccc(C[n+]2cc(-c3ccc(Cl)cc3)n3c2CCC3)cc1`, the outcome was inactive.

As to `COC(=O)Cc1c(O)ccn(Cc2ccc(F)cc2)c1=O`, the result was inactive.

On to `O=C(O)Cn1cc(C(=O)c2ccco2)c2ccccc21`, for which the compound was classed as inactive.

With `CCn1cc(C(=O)O)c(=O)c2cc(OC)ccc21`, the result was inactive.

Regarding `O=C(Nc1ccc(NC(=O)C23CC4CC(CC(C4)C2)C3)cn1)c1ccco1`, the compound was called inactive.

For the compound `Oc1ccc(-c2n[nH]c(=S)n2-c2ccc3c(c2)OCCO3)c(O)c1`, the compound was classed as inactive.

With `Nn1c(COc2cccc(Br)c2)nnc1SCC(=O)N1CCc2ccccc2C1`, the call was inactive.

In the case of `c1ccc2c(C3=NNC(=NC4CC4)SC3)c[nH]c2c1`, the compound was called inactive.

As to `O=C(Nc1cnn(Cc2ccc(Cl)cc2Cl)c1)c1noc2c1CCCC2`, the compound was classed as inactive.

In the case of `CC(=O)c1c(N2CCN(C(=O)C3CCCO3)CC2)nc(=S)n(-c2ccccc2)c1C` (stereo unspecified), the compound was called inactive.

Consider `Nc1ccccc1NC1=CC(=O)CC(c2ccco2)C1` (stereo unspecified), for which the outcome was inactive.

As to `CCOC(=O)C1=NNC2(c3ccc(Cl)cc3)C(=O)N(c3cc(C)cc(C)c3)C(=O)C12` (stereo unspecified), the outcome was inactive.

`NC1=NC(=Nc2ccc(Cl)cc2)c2ccccc21`: the call was inactive.

In the case of `C=CCNCC#CCOc1ccc(OC)cc1`, the result was inactive.

`O=C1NC2=C(CCc3ccccc32)C(c2ccc(Br)cc2)N1` (stereo unspecified): the outcome was inactive.

As for `Cc1nc(C(=O)Nc2ccc(Cl)cc2)nn1-c1ccc([N+](=O)[O-])cc1`, the outcome was inactive.

As to `O=c1[nH]c2cc3c(cc2cc1CN(CCc1ccccc1)Cc1nnnn1CC1CCCO1)OCO3` (stereo unspecified), the outcome was inactive.

For `Cc1cc(-c2csc(NC(=O)c3ccc(S(=O)(=O)N(C)C)cc3)n2)c(C)n1-c1ccccc1`, the call was inactive.

Regarding `Cc1cc(C(=O)NCc2ccco2)no1`, the compound was classed as inactive.

As for `COc1ccc(-c2cc(-c3ccc(OC)c(OC)c3)n[nH]2)c(O)c1`, the call was inactive.

Turning to `COCCNC(=O)c1ccccc1NS(=O)(=O)c1ccc(Br)s1`, the call was inactive.

Consider `Cc1cccn2cc(CSc3nnc(Nc4ccc(C(C)C)cc4)s3)nc12`, for which the compound was classed as inactive.

`CCC(CC)C(=O)N1c2ccc(F)cc2CCC1C` (stereo unspecified): the outcome was inactive.

In the case of `CC1(C)CC(=O)C2=C(C1)N(Cc1ccccc1)C(=O)C2(O)C(F)(F)F` (stereo unspecified), the compound was classed as inactive.

With `COc1ccc(CNc2nc3c(c(=O)[nH]c(=O)n3C)n2CCCc2ccccc2)cc1`, the outcome was inactive.

As for `COC(=O)c1cc(C#N)c(Oc2cccc(C)c2C)nc1C`, the compound was classed as inactive.

`COC(=O)CN1C(c2ccc(OC)cc2)=Nc2ccc(Cl)cc2C1c1ccccc1` (stereo unspecified): the compound was classed as inactive.

For `CCCCn1c(O)c(C(CC)=Nc2ccc3c(c2)CCC3)c(=O)[nH]c1=O`, the call was inactive.

In the case of `Cc1ccc(C(=O)N2CC3(C(C)C)CN(C(=O)c4ccc(C)cc4)CC(C(C)C)(C2)C3=O)cc1`, the outcome was inactive.

Take `Cc1ccc(C(=O)C(OC(=O)COc2ccccc2C)c2ccccc2)cc1` (stereo unspecified): the compound was called inactive.

As for `Cc1cc(C)c(NC(=O)COc2ccccc2C(=O)Nc2ccc3c(c2)oc2ccccc23)c(C)c1`, the result was inactive.

`CC1(C)CC(=O)C=C(Nc2ccccc2NC(=O)c2cnccn2)C1`: the call was inactive.

For `COc1cc(C2NC(=O)NC(c3ccccc3)=C2C(C)=O)ccc1OCC(=O)O` (stereo unspecified), the result was inactive.

`Cc1ccc(C(=O)c2ccccc2C(=O)O)c(O)c1`: the outcome was inactive.

In the case of `Cc1c(/C=C/C(=O)c2ccccc2)cnn1C`, the compound was called inactive.

Regarding `COc1cccc(OC)c1C(=O)NC(=S)Nc1cc(-c2nc3ccccc3[nH]2)ccc1Cl`, the result was inactive.

In the case of `Cc1cc(C=O)c(C)n1-c1ccc(Oc2ccc([N+](=O)[O-])cn2)cc1`, the call was inactive.

On to `CCCn1c(SCC(=O)NCCc2ccccc2)nnc1-c1cccnc1`, for which the outcome was inactive.

Turning to `O=[N+]([O-])c1ccc(N2CCN(CCOc3nonc3-c3ccccc3)CC2)c(Cl)c1`, the call was inactive.

On to `Cc1ccc(S(=O)(=O)c2c(N)n(NC(=O)c3ccco3)c3nc4ccccc4nc23)cc1`, for which the compound was classed as inactive.

Regarding `Cc1c(Cl)cccc1NC(=O)CSc1ncnc2c1cnn2CCc1ccccc1`, the compound was called inactive.

On to `Cc1cccc(NC(=S)NC(NC(=O)c2ccco2)C(Cl)(Cl)Cl)c1` (stereo unspecified), for which the compound was called inactive.

For `CN(C)CCOC(=O)Cc1ccc(Cl)cc1`, the compound was called inactive.

Regarding `O=C(CN1C(=O)c2ccccc2C1=O)N1CCN(c2ccccn2)CC1`, the call was inactive.
